# Several values for one entry are separate records, joined by “and”; a condition that tells them apart may be missing. Identical values can stand only once. Results filed as inconclusive are left out. Activity calls are given as the source filed them. Unless noted, calls follow the shape of the dose curve; as a rule, active = well fitted curve in the direction sought with a large enough effect; inconclusive = small, poorly fitted or top-dose-only effect, or another doubt; inactive = no such curve, though single readings can be large; an effect the other way counts as inactive or inconclusive.
# Assays:
# [1] = AP1 Signaling Pathway (AID 357; active = well fitted curve in either direction with a large enough effect, not every such curve was filed as active; also: % is scaled to controls: 0 for no effect and ±100 for the full control effect); conditions: ME-180 AP-1-bla reporter, EGF-induced, beta-lactamase ratio, 5 h; at 7.69 µM (top of the series) unless noted
# In short: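 ME-180 cells with beta-lactamase reporter under AP-1 response element, stimulated with EC50 EGF; compounds tested in titration series, 5 h at 37 °C. CCF4 substrate added 2.5 h at room temperature; 460/530 nm emission ratio gave %activity and AC50.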
# [2] = target: Cytochrome P450 1A2 (Homo sapiens) (UniProt P05177); experiment: p450-cyp1a2 (AID 410; calls by dose curve; also: potency is read from the fitted curve at half-maximal effect;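 as to activity change, negative = inhibition: -100% = full effect of reference inhibitor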)
# Chain of Cytochrome P450 1A2 (Homo sapiens) (P05177 whole entry, looked up): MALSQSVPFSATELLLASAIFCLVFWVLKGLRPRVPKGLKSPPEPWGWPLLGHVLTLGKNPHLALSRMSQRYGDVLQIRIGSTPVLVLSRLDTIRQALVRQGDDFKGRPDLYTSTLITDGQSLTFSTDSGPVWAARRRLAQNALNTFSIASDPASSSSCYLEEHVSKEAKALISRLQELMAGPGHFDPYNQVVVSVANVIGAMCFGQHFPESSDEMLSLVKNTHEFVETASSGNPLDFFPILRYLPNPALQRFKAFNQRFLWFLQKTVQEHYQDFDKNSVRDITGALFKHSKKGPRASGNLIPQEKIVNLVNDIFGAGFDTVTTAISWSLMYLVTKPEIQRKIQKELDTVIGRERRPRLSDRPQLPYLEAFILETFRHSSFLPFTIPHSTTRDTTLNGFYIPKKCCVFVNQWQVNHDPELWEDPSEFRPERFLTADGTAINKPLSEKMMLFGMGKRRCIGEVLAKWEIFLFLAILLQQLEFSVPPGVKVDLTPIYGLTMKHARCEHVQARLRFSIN
# In short: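 Human CYP1A2 (20nM) demethylated Luciferin-ME at its Km (100uM) in 100mM KPO4. After 10 min compound preincubation, NADPH regeneration ran the reaction 60 min at room temperature. Luciferin was read by luminescence, normalized to 57 uM furafylline.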
# [3] = NFAT Signaling Pathway (AID 444; active = well fitted curve in either direction with a large enough effect, not every such curve was filed as active;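 also: carbachol stimulus at about its EC50 of 1 µM final; % is scaled to controls: 0 for no effect and ±100 for the full control effect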); conditions: Jurkat NFAT-bla M1, carbachol, beta-lactamase ratio, 5 h; at 7.69 µM (top of the series) unless noted
# In short: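 Jurkat cells with NFAT-driven β-lactamase reporter and co-expressed M1 receptor, stimulated with carbachol (final 1 uM, ~EC50), compound titration, 5 h at 37 °C. CCF4 loaded 1 h at RT; 460/530 nm ratio gave %activity and AC50.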
# [4] = Stat Signaling Pathway (AID 446; active = well fitted curve in either direction with a large enough effect, not every such curve was filed as active;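 also: ME-180 cervical cancer cells given 40 pM IL-6 alongside compound; SIE-controlled beta-lactamase reporter measured as 460/530 nm FRET emission ratio; % is scaled to controls: 0 for no effect and ±100 for the full control effect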); conditions: ME-180 SIE beta-lactamase reporter, IL-6 stimulated, 5 h; at 7.69 µM (top of the series) unless noted
# In short: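 Reporter line: ME-180 cervical carcinoma, SIE-beta-lactamase. Treatment: compound with 40 pM IL-6, 5 hrs, 37 C, in low-serum OPTI-MEM with 10 mM HEPES pH 7.3. Detection: 460/530 nm fluorescence.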
# [5] = target: Glucocorticoid receptor (Homo sapiens) (UniProt P04150); experiment: GR-GFP Redistribution (AID 450;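 active = compounds whose dose series gives a full or clear partial fitted curve of increased nuclear translocation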; also: potency is read from the fitted curve at half-maximal effect); conditions: U2OS GR-GFP nuclear translocation, laser cytometry, 2 h
# Chain of Glucocorticoid receptor (Homo sapiens) (P04150 whole entry, looked up, the tested form may be a part): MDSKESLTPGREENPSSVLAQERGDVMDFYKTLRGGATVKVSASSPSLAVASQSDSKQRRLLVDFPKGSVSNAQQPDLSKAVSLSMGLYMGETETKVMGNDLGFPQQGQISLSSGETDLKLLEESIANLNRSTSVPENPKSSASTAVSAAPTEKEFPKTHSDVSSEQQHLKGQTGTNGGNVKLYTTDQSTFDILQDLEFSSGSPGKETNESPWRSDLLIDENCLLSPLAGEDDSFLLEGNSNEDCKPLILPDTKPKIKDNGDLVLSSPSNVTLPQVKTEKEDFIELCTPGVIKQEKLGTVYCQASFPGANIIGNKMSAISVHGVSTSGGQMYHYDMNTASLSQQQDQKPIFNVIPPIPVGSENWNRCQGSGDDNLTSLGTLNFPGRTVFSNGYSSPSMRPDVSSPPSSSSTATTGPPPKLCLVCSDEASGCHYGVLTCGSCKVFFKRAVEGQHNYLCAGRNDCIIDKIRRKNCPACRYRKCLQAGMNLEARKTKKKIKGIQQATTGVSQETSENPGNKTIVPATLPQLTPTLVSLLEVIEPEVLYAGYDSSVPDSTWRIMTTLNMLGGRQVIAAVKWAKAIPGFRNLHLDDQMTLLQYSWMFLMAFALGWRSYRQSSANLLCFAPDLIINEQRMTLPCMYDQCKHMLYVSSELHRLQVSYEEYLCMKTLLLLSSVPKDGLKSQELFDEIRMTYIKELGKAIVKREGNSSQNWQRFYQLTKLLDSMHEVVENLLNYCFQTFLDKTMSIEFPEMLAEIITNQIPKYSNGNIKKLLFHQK
# [6] = target: Glucocorticoid receptor (Homo sapiens) (UniProt P04150); experiment: GR-EFC Redistribution (AID 451; calls by dose curve; also: potency is read from the fitted curve at half-maximal effect); conditions: CHO-K1 GR-EFC translocation, beta-gal luminescence, 2 h
# In short: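 CHO-K1 cells expressing nuclear EA and GR-ED fragments of b-gal; compounds titrated up to 46 uM final, 2 h at 37 C. GR nuclear translocation read as complemented b-gal luminescence after 1 h RT detection.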
# [7] = target: Mitogen-activated protein kinase 10 (Mus musculus) (UniProt Q61831); experiment: JNK3 AlphaScreen Assay (AID 530; active = well fitted curve in either direction with a large enough effect, not every such curve was filed as active;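 also: kinase came from lysate of stimulated human HepG2 cells; signal reports phosphorylation of biotinylated GST-cJun 1-79 at Ser73 with 10 µM ATP; % is scaled to controls: 0 for no effect and ±100 for the full control effect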)
# In short: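 qHTS format: compounds tested as titrations against IL-1beta/TNF-alpha-activated HepG2 lysate JNK3 with biotin-GST-cJun substrate and 10 uM ATP at room temperature. Loss of anti-phospho-cJun AlphaScreen signal indicates inhibition.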
# [8] = target: 3',5'-cyclic-AMP phosphodiesterase 4B (Homo sapiens) (UniProt Q07343); experiment: qHTS Assay for Inhibitors of PDE-IV (AID 607; active = well fitted activation curve with a large enough effect in the main read-out, with a control signal flat, not every such curve was filed as active; also: % of control where 0% means no effect)
# Chain of 3',5'-cyclic-AMP phosphodiesterase 4B (Homo sapiens) (Q07343 whole entry, looked up): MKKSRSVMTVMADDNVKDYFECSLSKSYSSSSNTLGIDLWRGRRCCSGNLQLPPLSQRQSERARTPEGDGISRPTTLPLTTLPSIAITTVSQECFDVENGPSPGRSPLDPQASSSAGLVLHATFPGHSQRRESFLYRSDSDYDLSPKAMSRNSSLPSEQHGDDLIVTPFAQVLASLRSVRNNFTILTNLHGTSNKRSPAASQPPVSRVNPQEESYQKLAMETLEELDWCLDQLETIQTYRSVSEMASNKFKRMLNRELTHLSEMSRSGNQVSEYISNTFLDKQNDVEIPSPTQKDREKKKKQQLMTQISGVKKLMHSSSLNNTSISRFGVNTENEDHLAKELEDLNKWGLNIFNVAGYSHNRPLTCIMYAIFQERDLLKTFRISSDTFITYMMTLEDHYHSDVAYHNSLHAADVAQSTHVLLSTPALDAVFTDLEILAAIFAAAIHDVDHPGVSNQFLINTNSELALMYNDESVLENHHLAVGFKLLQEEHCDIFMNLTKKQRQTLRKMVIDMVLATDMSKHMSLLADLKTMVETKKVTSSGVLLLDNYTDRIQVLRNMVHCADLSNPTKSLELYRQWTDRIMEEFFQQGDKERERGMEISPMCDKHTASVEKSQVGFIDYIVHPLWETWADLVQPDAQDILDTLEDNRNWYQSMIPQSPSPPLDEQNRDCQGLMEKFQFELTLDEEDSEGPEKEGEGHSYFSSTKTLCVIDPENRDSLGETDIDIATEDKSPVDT
# In short: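 Cell-based read-out of cAMP via a modified cyclic nucleotide-gated channel and membrane potential dye (535/590 nm) in HEK293 cells expressing PDE4 endogenously. Compounds tested up to 22.9 uM final; 100 uM RO 20-1724 reference.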
# [9] = target: Cytochrome P450 3A4 (Homo sapiens) (UniProt P08684); experiment: qHTS Assay for Activators of Cytochrome P450 3A4 (AID 885); also: nearly all actives have a fitted effect of over 65% in size; also: potency is read from the fitted curve at half-maximal effect
# Chain of Cytochrome P450 3A4 (Homo sapiens) (P08684 whole entry, looked up): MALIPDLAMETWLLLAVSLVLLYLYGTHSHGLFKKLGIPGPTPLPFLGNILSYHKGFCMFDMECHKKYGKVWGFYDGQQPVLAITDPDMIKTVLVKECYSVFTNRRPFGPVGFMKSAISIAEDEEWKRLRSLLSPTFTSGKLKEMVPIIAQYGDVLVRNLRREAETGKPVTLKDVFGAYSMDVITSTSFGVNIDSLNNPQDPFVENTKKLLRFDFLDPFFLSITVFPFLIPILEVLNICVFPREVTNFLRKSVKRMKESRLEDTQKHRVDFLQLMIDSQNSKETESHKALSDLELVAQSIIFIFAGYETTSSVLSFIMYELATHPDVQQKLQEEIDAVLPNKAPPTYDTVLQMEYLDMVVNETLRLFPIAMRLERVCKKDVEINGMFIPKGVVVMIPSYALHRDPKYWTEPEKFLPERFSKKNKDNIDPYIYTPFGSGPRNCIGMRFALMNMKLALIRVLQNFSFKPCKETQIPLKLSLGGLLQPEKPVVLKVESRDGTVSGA
# In short: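 Signal was normalized against complete inhibition by 57 uM ketoconazole. The reaction used 20nM CYP3A4 with 25uM Luciferin-PPXE, 10-min compound preincubation and a 60-min NADPH-supported step at RT.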
# [10] = qHTS Assay for Lipid Storage Modulators (AID 1519; calls by dose curve); conditions: Drosophila S3 cells, BODIPY lipid droplet/cell ratio, laser cytometry, cells loaded with oleic acid
# In short: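 Cells seeded at 5,000 per well were treated with compounds over a concentration series and loaded with oleic acid (400 uM, as added). Lipid droplet fluorescence (488 nm excitation, 500-530 nm channel) was read by laser-scanning cytometry and normalized to 20 uM Triacsin C.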
# [11] = target: Ubiquitin carboxyl-terminal hydrolase 1 (Homo sapiens) (UniProt O94782); experiment: Inhibitors of USP1/UAF1: Pilot qHTS (AID 504865);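 also: rhodamine fluorescence freed from ubiquitin-rhodamine substrate followed over time; top concentration of the series differs between compounds; % is scaled to controls: 0 for no effect and ±100 for the full control effect; nearly all actives have a fitted effect of over 35% in size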
# Chain of Ubiquitin carboxyl-terminal hydrolase 1 (Homo sapiens) (O94782 whole entry, looked up): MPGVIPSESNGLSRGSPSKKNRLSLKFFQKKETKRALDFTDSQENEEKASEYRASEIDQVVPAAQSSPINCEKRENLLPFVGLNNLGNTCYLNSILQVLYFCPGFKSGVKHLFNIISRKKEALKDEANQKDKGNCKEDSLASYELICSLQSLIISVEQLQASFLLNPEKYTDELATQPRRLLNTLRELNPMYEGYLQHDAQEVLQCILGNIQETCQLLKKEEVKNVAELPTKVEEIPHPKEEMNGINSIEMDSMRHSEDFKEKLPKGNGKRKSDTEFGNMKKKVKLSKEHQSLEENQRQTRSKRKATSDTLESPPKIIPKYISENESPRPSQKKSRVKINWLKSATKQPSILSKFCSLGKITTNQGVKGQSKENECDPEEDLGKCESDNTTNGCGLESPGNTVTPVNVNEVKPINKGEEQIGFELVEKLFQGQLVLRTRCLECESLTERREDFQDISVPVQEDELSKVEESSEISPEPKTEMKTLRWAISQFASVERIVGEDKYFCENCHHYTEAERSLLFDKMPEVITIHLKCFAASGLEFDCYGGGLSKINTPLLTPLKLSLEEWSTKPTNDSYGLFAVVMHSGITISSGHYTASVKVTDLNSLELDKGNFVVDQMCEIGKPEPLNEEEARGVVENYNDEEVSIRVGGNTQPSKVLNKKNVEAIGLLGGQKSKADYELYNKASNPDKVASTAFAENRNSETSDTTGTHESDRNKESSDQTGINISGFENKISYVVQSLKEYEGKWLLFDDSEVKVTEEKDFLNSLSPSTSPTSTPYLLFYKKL
# In short: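 USP1/UAF1 complex (1nM) preincubated with compound 15 min at room temperature, then Ub-Rho substrate (150nM final) added. Fluorescence read kinetically at 480/540 nm, 6 reads every 60 seconds. Buffer: 50mM HEPES pH 7.8, 0.5mM EDTA, 0.1 mg/ml BSA, 1mM TCEP, 0.01% Tween-20.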
# [12] = target: Luciferin 4-monooxygenase (Photinus pyralis) (UniProt P08659); experiment: Biochemical firefly luciferase enzyme assay for NPC (AID 624030);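 also: purified P. pyralis luciferase at 10 nM with luciferin and ATP substrate; 0% = DMSO and -100% = full luciferase inhibition by PTC124 control; nearly all actives have a fitted effect of over 70% in size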
# Chain of Luciferin 4-monooxygenase (Photinus pyralis) (P08659 whole entry, looked up): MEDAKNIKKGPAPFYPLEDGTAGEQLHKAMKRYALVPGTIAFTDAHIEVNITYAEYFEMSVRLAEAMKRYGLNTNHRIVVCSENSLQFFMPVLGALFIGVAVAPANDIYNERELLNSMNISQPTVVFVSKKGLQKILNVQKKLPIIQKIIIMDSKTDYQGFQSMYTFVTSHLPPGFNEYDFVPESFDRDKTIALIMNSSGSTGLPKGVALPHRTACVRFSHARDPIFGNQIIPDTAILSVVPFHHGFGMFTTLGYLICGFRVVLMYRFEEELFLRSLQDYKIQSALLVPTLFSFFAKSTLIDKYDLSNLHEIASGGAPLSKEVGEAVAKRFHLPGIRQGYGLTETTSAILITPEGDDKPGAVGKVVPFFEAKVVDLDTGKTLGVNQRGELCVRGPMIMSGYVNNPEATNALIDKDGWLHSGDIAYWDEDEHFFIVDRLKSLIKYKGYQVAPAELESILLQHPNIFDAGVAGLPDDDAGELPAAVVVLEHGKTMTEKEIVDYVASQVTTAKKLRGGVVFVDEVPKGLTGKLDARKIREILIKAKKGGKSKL
# In short: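 Purified P. pyralis luciferase at 10 nM in 50 mM Tris Acetate (final), luminescence read within 5 minutes of enzyme addition to compounds. Activity normalised to PTC124 versus DMSO; concentration-response curves classed by r2, magnitude and activity.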
# [13] = qHTS profiling for inhibitors of Plasmodium falciparum proliferation (AID 504749);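 also: 0% = DMSO vehicle and full inhibition = artemisinin control; nearly all actives have a fitted effect of over 60% in size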; conditions: P. falciparum in erythrocytes, SYBR Green DNA, 72 h, at 12.8 µM (top of the series)
# In short: (§1)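 Readout was DNA-dye fluorescence from lysed cultures, ex 485/em 535 nm. Parasitized red cells had grown 72 h with compound; data scaled between 0.29 uM artemisinin and DMSO wells and corrected using vehicle-only plates.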
# ATS189 = experiment: as above; conditions: P. falciparum in erythrocytes, SYBR Green DNA, 72 h; series mostly up to 12.8 µM
# In short: as §1
# CP201 = experiment: as above; conditions: P. falciparum in erythrocytes, SYBR Green DNA, 72 h; series mostly up to 12.8 µM
# In short: as §1
# CP291 = experiment: as above; conditions: P. falciparum in erythrocytes, SYBR Green DNA, 72 h; series mostly up to 12.8 µM
# In short: as §1
# DFO2036 = experiment: as above; conditions: P. falciparum in erythrocytes, SYBR Green DNA, 72 h; series mostly up to 12.8 µM
# In short: as §1
# PC49 = experiment: as above; conditions: P. falciparum in erythrocytes, SYBR Green DNA, 72 h; series mostly up to 12.8 µM
# In short: as §1
# TAB113 = experiment: as above; conditions: P. falciparum in erythrocytes, SYBR Green DNA, 72 h; series mostly up to 12.8 µM
# In short: as §1
# [14] = measured here: cell count channel max response
# [15] = measured here: lipid channel max response
smiles,measurement,setting,value
CNc1nc(-c2ccccc2OC)nc2ccccc12,"activity change, negative = inhibition",[1],7.61% (inactive)
same,Potency,[2],0.398 µM (active)
same,"activity change, negative = inhibition",[3],-10.4% (inactive)
same,"activity, negative = inhibition",[4],17.7% (inactive)
same,Potency,[5],> 46 µM (inactive)
same,Potency,[6],> 46 µM (inactive)
same,Potency,[7],inactive
same,Potency,[8],inactive
same,Potency,[9],inactive
same,"activity change, negative = inhibition",[10]; at 57.5 µM (top of the series),2.04% (inactive)
same,max response,[10]; [14],-10.6%
same,max response,[10]; [15],-7.86%
same,Potency,[11],inactive
CNc1nc(-c2ccccc2C(F)(F)F)nc2ccccc12,"activity change, negative = inhibition",[1],-1.48% (inactive)
same,Potency,[2],0.251 µM (active)
same,"activity change, negative = inhibition",[3],5.59% (inactive)
same,"activity, negative = inhibition",[4],3.95% (inactive)
same,Potency,[5],> 46 µM (inactive)
same,Potency,[6],> 46 µM (inactive)
same,Potency,[7],inactive
same,Potency,[8],inactive
same,"activity change, negative = inhibition",[10]; at 57.5 µM (top of the series),5.47% (inactive)
same,max response,[10]; [14],10%
same,max response,[10]; [15],19.8%
CC(=O)Oc1c(C)c(C)c2c(c1C)CCC(C)(CCCC(C)CCCC(C)CCCC(C)C)O2 (stereo not drawn),"activity change, negative = inhibition",[10]; at 57.5 µM (top of the series),7.46% (inactive) and -0.674% (inactive)
same,max response,[10]; [14],1.52% and -6.76%
same,max response,[10]; [15],12.6% and -6.49%
same,Potency,[11],inactive
C=C1C2CC[C@@]3(C)C(c4ccoc4)OC(=O)C[C@@]13OC1CC(O)C(C)(C)C(CC(=O)OC)[C@@]12C (stereo partly drawn),Potency,[9],inactive
same,"activity change, negative = inhibition",[10]; at 57.5 µM (top of the series),-26.4% (inactive) and -20.4% (inactive)
same,max response,[10]; [14],9.22% and 0.891%
same,max response,[10]; [15],-12.6% and -14.6%
same,Potency,[11],inactive
CCN1C(=O)N[C@@H](c2ccccc2)C1=O,"activity change, negative = inhibition",[1],-1.74% [at 17.2 µM] (inactive)
same,Potency,[2],inactive
same,"activity change, negative = inhibition",[3],1.96% [at 17.2 µM] (inactive)
same,"activity, negative = inhibition",[4],-21.2% [at 17.2 µM] (inactive)
same,Potency,[5],> 20.6 µM (inactive)
same,Potency,[6],> 20.6 µM (inactive)
same,Potency,[7],inactive
same,Potency,[8],inactive
same,"activity change, negative = inhibition",[10]; at 25.7 µM (top of the series),-2.13% (inactive)
same,max response,[10]; [14],-10.1%
same,max response,[10]; [15],-9.51%
same,Potency,[11],inactive
same,outcome,[12],inactive
same,"activity, negative = inhibition",[13]; parasite line A,-3.65% (inactive)
same,"activity, negative = inhibition",[13]; parasite line B,13.5% (inactive)
same,Potency,ATS189,inactive
same,Potency,CP201,inactive
same,Potency,CP291,inactive
same,Potency,DFO2036,inactive
same,Potency,PC49,inactive
same,Potency,TAB113,inactive
C/C=C\C(=O)N(CC)c1ccccc1C,"activity change, negative = inhibition",[1],-1.59% [at 17.2 µM] (inactive)
same,Potency,[2],inactive
same,"activity change, negative = inhibition",[3],-0.257% [at 17.2 µM] (inactive)
same,Potency,[5],> 20.6 µM (inactive)
same,Potency,[6],> 20.6 µM (inactive)
same,Potency,[7],inactive
same,Potency,[8],inactive
same,Potency,[9],7.94 µM (active)
same,"activity change, negative = inhibition",[10]; at 25.7 µM (top of the series),-4.01% (inactive)
same,max response,[10]; [14],-15.1%
same,max response,[10]; [15],-17.7%
same,outcome,[12],inactive
same,"activity, negative = inhibition",[13]; parasite line A,6.96% (inactive)
same,"activity, negative = inhibition",[13]; parasite line B,1.34% (inactive)
same,Potency,ATS189,inactive
same,Potency,CP201,inactive
same,Potency,CP291,inactive
same,Potency,DFO2036,inactive
same,Potency,PC49,inactive
same,Potency,TAB113,inactive
O=C(c1ccncc1)N1CCC[C@@]2(CCN(Cc3ccncc3)C2)C1,"activity change, negative = inhibition",[1],14.5% (inactive)
same,"activity change, negative = inhibition",[3],3.82% (inactive)
same,"activity, negative = inhibition",[4],-6.44% (inactive)
same,Potency,[6],> 46 µM (inactive)
same,Potency,[7],inactive
same,Potency,[8],inactive
same,"activity change, negative = inhibition",[10]; at 57.5 µM (top of the series),4.83% (inactive)
same,max response,[10]; [14],4.05%
same,max response,[10]; [15],12.8%

# Source: PubChem BioAssay (NCATS)
